In PubChem BioAssay (Tox21):
Where “and” joins values, the source holds several entries; their conditions need not be identical. Equal values may be shown once. Inconclusive results are not listed. The source holds several records for some structures; these can differ, active in one and inactive in another. Calls of active or inactive are those of the source. The call rests on the fitted dose curve; in most records, active means well fitted curve in the direction sought with a large enough effect in the repeat runs; inconclusive means weak or mixed curves; inactive means no such curve, though single readings can be large; an effect the other way counts as inactive or inconclusive.

Assays:
[1] = A CellTox Green Cytotoxicity Assay to monitor cytotoxicity in HepG2 cells - 0 hour (AID 1224882); conditions: CellTox Green fluorescence; series mostly up to 76.8 µM; further: nearly all actives have a fitted effect of over 35% in size
Method in brief: (§1)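 Fluorescent DNA-binding dye, 600 HepG2 cells/well, 5 h preincubation then compound in DMSO; same plates read at 0–40 h, 37 C.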

[2] = A CellTox Green Cytotoxicity Assay to monitor cytotoxicity in HEK293 cells - 8 hour (AID 1224884); conditions: CellTox Green fluorescence; series mostly up to 76.8 µM; further: nearly all actives have a fitted effect of over 35% in size; further: potency means the concentration at half of the fitted maximal effect
Method in brief: (§2)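 Homogeneous no-lysis format: HEK293 cell suspension mixed with CellTox Green reagent, seeded, incubated 5 h at 37 C/5% CO2, then dosed by pintool with compound in DMSO.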

[3] = qHTS RealTime-Glo MT Cell Viability Assay in HepG2 cells - 16 hour (AID 1224885); conditions: RealTime-Glo luminescence; series mostly up to 76.8 µM; further: nearly all actives have a fitted effect of over 50% in size; further: potency means the concentration at half of the fitted maximal effect
Method in brief: (§3)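 Luminescence read-out: viable HepG2 cells reduce a prosubstrate to a NanoLuc substrate, giving a signal proportional to live cell number. Reads taken at 0, 8, 16, 24, 32 and 40 h of compound exposure at 37 C.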

[4] = qHTS RealTime-Glo MT Cell Viability Assay in HEK293 cells - 24 hour (AID 1224886); conditions: RealTime-Glo luminescence; series mostly up to 76.8 µM; further: nearly all actives have a fitted effect of over 50% in size; further: potency means the concentration at half of the fitted maximal effect
Method in brief: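 Nonlytic real-time viability readout: viable cells convert prosubstrate to NanoLuc substrate, giving luminescence proportional to live cell number. HEK293, 600 cells/well, compound added after 5 h, continuous culture at 37 C.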

[5] = qHTS RealTime-Glo MT Cell Viability Assay in HEK293 cells - 8 hour (AID 1224887); conditions: RealTime-Glo luminescence; series mostly up to 76.8 µM; further: nearly all actives have a fitted effect of over 50% in size; further: potency means the concentration at half of the fitted maximal effect
Method in brief: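 Measured as luminescence from the same continuously cultured HEK293 wells at successive time points (0, 8, 16, 24, 32, 40 h) after compound addition. Reagent present from seeding; dosing at 5 h; incubation 37 C.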

[6] = A CellTox Green Cytotoxicity Assay to monitor cytotoxicity in HEK293 cells - 16 hour (AID 1224888); conditions: CellTox Green fluorescence; series mostly up to 76.8 µM; further: nearly all actives have a fitted effect of over 35% in size; further: potency means the concentration at half of the fitted maximal effect
Method in brief: as §2

[7] = qHTS RealTime-Glo MT Cell Viability Assay in HepG2 cells - 0 hour (AID 1224889); conditions: RealTime-Glo luminescence; series mostly up to 76.8 µM; further: nearly all actives have a fitted effect of over 50% in size; further: potency means the concentration at half of the fitted maximal effect
Method in brief: as §3

[8] = A CellTox Green Cytotoxicity Assay to monitor cytotoxicity in HepG2 cells - 8 hour (AID 1224890); conditions: CellTox Green fluorescence; series mostly up to 76.8 µM; further: nearly all actives have a fitted effect of over 45% in size; further: potency means the concentration at half of the fitted maximal effect
Method in brief: as §1

[9] = A CellTox Green Cytotoxicity Assay to monitor cytotoxicity in HepG2 cells - 32 hour (AID 1224883); conditions: CellTox Green fluorescence; series mostly up to 76.8 µM; further: nearly all actives have a fitted effect of over 50% in size; further: potency means the concentration at half of the fitted maximal effect
Method in brief: as §1

[10] = qHTS assay to identify small molecule antagonists of the estrogen receptor alpha (ER-alpha) signaling pathway using the BG1 cell line in the presence of 0.1 nM 17-beta-estradiol - cell viability counter screen (AID 1259241); conditions: VM7Luc4E2 (BG1) viability, CellTiter-Fluor protease, 22 h, 0.1 nM estradiol agonist added; series mostly up to 92.4 µM; further: nearly all actives have a fitted effect of over 40% in size; further: potency means the concentration at half of the fitted maximal effect
Method in brief: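 VM7Luc4E2 cells (endogenous ER-alpha, 4×ERE-luciferase), hormone-starved 5 days in charcoal-stripped FBS, were treated with compounds plus 0.1 nM 17beta-estradiol for 22 hr at 37C; viability read in same wells as CellTiter-Fluor live-cell protease fluorescence.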

Measured: Potency

CCCC(=O)c1ccccc1
not listed: [9] | [10]
inactive: all other assays above

CCn1cc(C(=O)O)c(=O)c2cc(F)c(N3CCNC(C)C3)c(F)c21 (stereo not drawn)
not listed: [4] | [8]
inactive: all other assays above

NC(=Nc1ccccc1)Nc1ccccc1
not listed: [4]
inactive: all other assays above

COc1ccc(CCN(C)CCCC(C#N)(c2ccc(OC)c(OC)c2)C(C)C)cc1OC (stereo not drawn)
inactive: [1] | [2] | [6]
active: [9] 54.8 µM

Cc1c(O)cccc1C(=O)N[C@@H](CSc1ccccc1)[C@H](O)CN1C[C@H]2CCCC[C@H]2C[C@H]1C(=O)NC(C)(C)C
active: [9] 12 µM | [10] 8.41 µM and 15 µM
not listed: [3] | [4]
inactive: all other assays above

Cc1ccc(S(=O)(=O)Oc2ccc(N=Nc3ccc(-c4ccc(N=Nc5c(O)ccc6cc(S(=O)(=O)O)cc(S(=O)(=O)O)c56)c(C)c4)cc3C)cc2)cc1
active: [10] 21.8 µM and 14.1 µM
not listed: [3] | [7]
inactive: all other assays above

COC(=O)[C@H]1[C@H]2C[C@@H]3c4[nH]c5cc(OC)ccc5c4CCN3C[C@H]2C[C@@H](OC(=O)c2cc(OC)c(OC)c(OC)c2)[C@@H]1OC
active: [4] 4.89 µM and 6.34 µM and 8.49 µM | [5] 4.89 µM and 6.34 µM and 9.52 µM
not listed: [3]
inactive: all other assays above

c1cc(C(c2ccc(OCC3CO3)cc2)C(c2ccc(OCC3CO3)cc2)c2ccc(OCC3CO3)cc2)ccc1OCC1CO1 (stereo not drawn)
not listed: [4] | [8]
inactive: all other assays above

CCN1CCCC1CNC(=O)c1cc(S(=O)(=O)CC)c(N)cc1OC (stereo not drawn)
not listed: [4]
inactive: all other assays above

CCN(CC)c1ccc2c(C)cc(=O)oc2c1
active: [4] 34.9 µM
not listed: [8] | [9] | [10]
inactive: all other assays above

O=C(Nc1ccccc1SSc1ccccc1NC(=O)c1ccccc1)c1ccccc1
active: [9] 49 µM
not listed: [4] | [5] | [10]
inactive: all other assays above

OCC(CO)N[C@H]1C[C@](O)(CO)[C@@H](O)[C@H](O)[C@H]1O
not listed: [4] | [8]
inactive: all other assays above

Nc1ccc(O)cc1
57.1 µM (active) and inactive: [3]
40.4 µM (active) and inactive: [4] | [5]
not listed: [9] | [10]
inactive: all other assays above

OCCOCCN1CCN(C(c2ccccc2)c2ccc(Cl)cc2)CC1 (stereo not drawn)
43.1 µM (active) and inactive: [8]
24.2 µM (active) and inactive: [9]
48.3 µM (active) and inactive: [3]
not listed: [4]
inactive: all other assays above

CC(C)(C)c1ccccc1
not listed: [9] | [10]
inactive: all other assays above

CC[C@H]1CN2CCc3cc(OC)c(OC)cc3[C@@H]2C[C@@H]1C[C@H]1NCCc2cc(OC)c(OC)cc21
active: [4] 17.4 nM and 47.7 nM | [5] 874 nM and 3.38 µM
not listed: [9] | [10]
inactive: all other assays above

O=C1Nc2ccccc2C1(c1ccc(O)cc1)c1ccc(O)cc1
active: [10] 298 nM
not listed: [4]
inactive: all other assays above

CC(C)(C)NC(=O)[C@@H]1CN(Cc2cccnc2)CCN1C[C@@H](O)C[C@@H](Cc1ccccc1)C(=O)N[C@H]1c2ccccc2C[C@H]1O
not listed: [9]
inactive: all other assays above

Cc1cc(C2(c3cc(C)c(O)cc3C)OS(=O)(=O)c3ccccc32)c(C)cc1O
active: [7] 19.5 µM and 15.5 µM | [10] 21.7 µM and 15.4 µM
not listed: [3] | [4]
inactive: all other assays above

Oc1ccc(Cl)cc1Cc1cc(Cl)ccc1O
25 µM (active) and inactive: [5]
not listed: [4] | [8]
inactive: all other assays above

CC(C)(C)c1ccc(O)c(C(C)(C)C)c1
inactive: [1] | [7] | [10]
active: [9] 48.8 µM and 43.6 µM | [2] 43.5 µM | [4] 38.7 µM | [5] 34.5 µM | [6] 24.4 µM and 34.7 µM | [8] 48.8 µM and 49 µM

O=Nc1ccc(Nc2ccccc2)cc1
active: [9] 49.2 µM and 43.6 µM | [3] 43.6 µM | [5] 15.6 µM and 21.9 µM | [7] 19.6 µM
inactive: [1] | [2] | [6] | [10]

CC(COc1ccccc1)N(CCCl)Cc1ccccc1 (stereo not drawn)
active: [4] 49.5 µM and 49 µM
not listed: [8] | [9]
inactive: all other assays above

COc1ccc(CCN2CCC(Nc3nc4ccccc4n3Cc3ccc(F)cc3)CC2)cc1
inactive: [1] | [7]
active: [2] 44.6 µM and 26.8 µM | [3] 28.1 µM and 21.3 µM | [5] 12.6 µM and 9.52 µM | [6] 35.4 µM and 26.8 µM | [8] 39.8 µM and 23.9 µM | [10] 49600 nM

NC(N)=NC(=O)Cc1c(Cl)cccc1Cl
not listed: [9]
inactive: all other assays above

CCCCCCCCCCCCc1ccccc1O
inactive: [1] | [7]
inactive and 34.7 µM (active): [3]
active: [5] 43.1 µM and 38.9 µM | [6] 43.1 µM and 38.9 µM
inactive and 21.9 µM (active): [8]

NCCO
not listed: [9]
inactive: all other assays above

CCCCC(CC)COC(=O)CC(C(=O)OCC(CC)CCCC)S(=O)(=O)O (stereo not drawn)
active: [2] 13.8 µM | [6] 19.5 µM
inactive: [1] | [3] | [7] | [8] | [10]

CCN(CC)CCOc1ccc(/C(=C(\Cl)c2ccccc2)c2ccccc2)cc1
active: [3] 31.6 µM and 23.9 µM | [5] 12.6 µM and 21.3 µM | [6] 35.4 µM | [8] 35.4 µM and 21.3 µM
39.7 µM (active) and inactive: [2]
inactive: [1] | [7]

[Cl][In]([Cl])[Cl]
not listed: [2] | [4] | [9]
inactive: all other assays above
